In all, about 69,000 compounds went through this assay and about 8,600 (12%) showed an effect of 50% or more. Shown is part of a subset that was picked to be rich in strong results.
System: Plasmodium berghei
Assay: Screen against P. berghei liver stage (PbLuc), transformed with Luciferase, at 10uM
Format: functional, HepG2
Conditions: tested at 10 uM

SMILES | INHIBITION
O=C1NC2(CCN(CCO)CC2)CC1c1ccccc1 (stereo not given) | 21.6%
COc1ccc(CNc2nc(C3CC3)no2)cc1OC | 25.6%
COCCN1CCC(CNC(=O)C2(c3cccc(Cl)c3)CC2)C1 (stereo not given) | 30.6%
O=c1c(S(=O)(=O)N2CCCCC2)cccn1Cc1cccnc1 | -37.1%
O=C(Nc1nnn[nH]1)c1cc(-c2ccc(Br)s2)n[nH]1 | 11.3%
O=C(NCCOc1ccc2c(c1)OCO2)N1CCC1 | 23.4%
CCCC(=O)N(CCCN1CCOCC1)c1nc2c(Cl)cccc2s1 | 71.4%
COc1nc2c(cc1C(=O)N1CCCOC(CN3CCCC3)C1)CCC2 (stereo not given) | 54.5%
CCCn1ccnc1CN1CCCC1c1ccccn1 (stereo not given) | 56.7%
CC(CNC(=O)c1c[nH]nn1)Oc1cccc(Br)c1 (stereo not given) | -15%
COc1cccc(CN2CCC(Cc3cnc(CN(C)C)cn3)CC2)c1 | 25.8%
CCn1cc(CNC(=O)C2CCCC2)cn1 | 38.3%
CC(=O)c1ccc(S(=O)(=O)Nc2cnn(C3CCOCC3)c2)cc1 | -24.1%
Cc1ncsc1CN1C[C@H](C(=O)NCC2CC2)[C@@H]2CCO[C@@H]2C1 | 24.9%
Cc1cc(C(=O)NCc2cccs2)c2c(C3CCCN3)noc2n1 (stereo not given) | 29.2%
Cc1cccc(CN2C[C@@H]3OCCN(C)[C@@H]3C2)n1 | -22.7%
COc1c(C2CCCN2CC(=O)N(C)Cc2ccco2)c(C)nn1C (stereo not given) | 89.4%
COc1ccnc(NC2CCN(CC(=O)N3CCCC3)CC2)n1 | 11.6%
Cc1cc(C(=O)N(C)CCCn2cccn2)nc(N)n1 | 64.1%
NS(=O)(=O)CCNC(=O)c1nnn(-c2ccc(F)cc2)c1C1CC1 | 36.8%
Cc1csc(N2CCN(Cc3cnc4c(c3)c(C)nn4C)CC2)n1 | 24%
c1ccc(CCCN2CCN(c3ccc4nncn4n3)CC2)cc1 | 74.7%
O=C(N[C@@H]1CN(Cc2cccc(F)c2)C[C@H]1O)c1cscn1 | 47.1%
CC(C)c1noc(CCNC(=O)NCC2Cc3ccccc3O2)n1 (stereo not given) | -34.8%
Cc1nnc(CN(Cc2ccc3c(c2)OCO3)C2CCCCC2)o1 | -9.76%
COCCN1CCC2(COCc3c(C)nc(N4CCOCC4)nc32)C1 (stereo not given) | -24.8%
O=C(c1ccco1)N1C[C@H]2CCCN(CC3CCOCC3)[C@H]2C1 | 49.5%
O=C(C1CC1)N1CCC2(CCN(Cc3cccc(F)c3)CC2)CC1 | -13.4%

SMILES | INHIBITION
CCS(=O)(=O)N1CC[C@H]2[C@H]1CC(=O)N2Cc1csc(C)n1 | -10.3%
COCC1CN(Cc2cc(C)on2)Cc2cnn(C)c21 (stereo not given) | -13.7%
CS(=O)(=O)c1cc(Cl)cnc1C1CCN(C(=O)C2CCCO2)CC1 (stereo not given) | 12.75%
CC(C)c1nnc2n1CCN(Cc1nc(-c3ccoc3)no1)C2 | 17.45%
COc1cc(-c2cnnc(NCCCOC(C)C)n2)cc(OC)c1OC | 57.9%
CC(=O)N1CCC(NS(=O)(=O)c2cccnc2)CC1 | 69.3%
Cc1nc(CNc2ccccc2CCC(F)(F)F)cs1 | -13.6%
CCC(=O)Nc1cccc(OCC(=O)N(C)Cc2ccon2)c1 | 20.2%
Cc1cc(C(F)(F)F)cc(=O)n1Cc1nc(C(C)C)no1 | 23%
O=C(Cc1ccon1)NC1CCCN(c2ccccc2F)C1=O (stereo not given) | 9.72%
CCCS(=O)(=O)CC(=O)Nc1cc(CC(C)(C)C)n[nH]1 | -45.9%
Cn1cncc1C(=O)N1CCCC(c2ccn[nH]2)C1 (stereo not given) | -35.9%
Cc1nccn1[C@@H]1CC[C@@H](NC(=O)CCCn2cccn2)[C@H]1O | 4.13%
Cc1csc2c(C3CCN(CCCOc4ccccc4)CC3)nc(C)n12 | 46.7%
CN(Cc1ccc(F)cc1)C(=O)Nc1cccnc1N1CCCC1 | -2.33%
CN(CCc1ccccc1)C(=O)c1cccnc1OCC(F)(F)F | 45.1%
CCNc1ncc(C(=O)NCCCc2ccncc2)cn1 | 19.4%
Cn1cnc2c1CCN(CCCS(=O)(=O)c1ccccc1)C2 | -1.14%
CNC(=O)C1CCN(C(=O)CCn2cccn2)CC1 | 62.8%
NC(=O)c1c(NC(=O)CCC(=O)O)sc2c1CCc1ccccc1-2 | -13%
O=C(Nc1ccccc1)C1CN(Cc2ccsc2)CC12CCOCC2 (stereo not given) | -3.12%
COc1c(Cl)cccc1NCc1csc(NC(C)=O)n1 | 89.4%
CC(=O)N1CC[C@@H]2CN(Cc3ccncc3)S(=O)(=O)[C@@H]2CC1 | -10.5%
COCCNc1cc(-c2cccc(C(=O)O)c2C)c2cc[nH]c2n1 | 58.5%
CN1CCN([C@H]2CCN(C(=O)c3nn(C)cc3Cl)C[C@H]2CCCO)CC1 | 8.7%
Cc1nn(S(=O)(=O)c2ccc(Cl)cc2)c(C)c1C | 9.52%
CNC(=O)[C@@H]1C[C@H]2CN(Cc3ccco3)C[C@H]2N1C | -5.1%

Source: ChEMBL document CHEMBL4513216, “Probing the Open Global Health Chemical Diversity Library for Multistage-Active Starting Points for Next-Generation Antimalarials” (ACS Infect Dis, 2020)
